Assay results reported in the supplement of paper PMC12494721.
Structures can show the parent of a compound that is named as a salt.

Legend:
Details in all cases: incubation time: 27 h, anaerobic, 37 °C;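 for the amine columns active = adjusted P below 0.05 in both replicates with a change the same way and a mean fold change under 0.8 or over 1.25; inactive = the rest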
[1] = tested on: Clostridium sporogenes DSM 1664; assay: growth (OD595) fold change vs plate DMSO controls (fold change (ratio)); higher = more growth
How it was run: (§1)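 Anaerobic mGAM cultures in 96-well plates were grown for 27 h at 37 °C, and absorbance was then read at 595 nm. After blank and compound background correction with 20 µM compound solutions in water, a calibration factor of 5 gave OD. Growth is the fold change relative to the median of each plate's DMSO controls. Values are means of 2 biological replicates, with fold changes above 1.5 set to NA.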

[2] = tested on: Escherichia coli IAI1; assay: as above
How it was run: as §1

[3] = tested on: Klebsiella aerogenes DSM 30053; assay: as above
How it was run: as §1

[4] = tested on: Ruminococcus gnavus DSM 108212; assay: as above
How it was run: as §1

[5] = tested on: Klebsiella aerogenes DSM 30053; assay: fold change of Histamine concentration vs plate DMSO controls (fold change (ratio)); higher = more amine produced, active = hit call of the paper (significant change in both replicates, either direction)
How it was run: (§2)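 Extracts of whole anaerobic mGAM cultures were analysed for amines by LC–triple-quadrupole MS with dynamic MRM and external calibration curves, with drift corrected within batch. Four gut strains were grown at 37 °C for 27 h in 80 µL wells with compounds at 20 µM final, sweeteners at 50 µM final. Each value expresses fold change over plate DMSO controls. The average of 2 biological replicates is shown.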

[6] = tested on: Clostridium sporogenes DSM 1664; assay: fold change of Tryptamine concentration vs plate DMSO controls (fold change (ratio)); higher = more amine produced, active = hit call of the paper (significant change in both replicates, either direction)
How it was run: as §2

[7] = tested on: Ruminococcus gnavus DSM 108212; assay: as above
How it was run: as §2

[8] = tested on: Escherichia coli IAI1; assay: fold change of Putrescine concentration vs plate DMSO controls (fold change (ratio)); higher = more amine produced, active = hit call of the paper (significant change in both replicates, either direction)
How it was run: as §2

[9] = tested on: Klebsiella aerogenes DSM 30053; assay: as above
How it was run: as §2

[10] = tested on: Escherichia coli IAI1; assay: fold change of Cadaverine concentration vs plate DMSO controls (fold change (ratio)); higher = more amine produced, active = hit call of the paper (significant change in both replicates, either direction)
How it was run: as §2

[11] = tested on: Klebsiella aerogenes DSM 30053; assay: as above
How it was run: as §2

[12] = tested on: Ruminococcus gnavus DSM 108212; assay: fold change of 2-Phenylethylamine concentration vs plate DMSO controls (fold change (ratio)); higher = more amine produced, active = hit call of the paper (significant change in both replicates, either direction)
How it was run: as §2

| SMILES | growth [1] | growth [2] | growth [3] | growth [4] | fold change of Histamine concentration [5] | fold change of Tryptamine concentration [6] | fold change of Tryptamine concentration [7] | fold change of Putrescine concentration [8] | fold change of Putrescine concentration [9] | fold change of Cadaverine concentration [10] | fold change of Cadaverine concentration [11] | fold change of 2-Phenylethylamine concentration [12] |
| --- | --- | --- | --- | --- | --- | --- | --- | --- | --- | --- | --- | --- |
| CN(C)[C@@H]1C(=O)C(C(=O)NCNCCCC[C@H](N)C(=O)O)=C(O)[C@@]2(O)C(=O)C3=C(O)c4c(O)cccc4[C@@](C)(O)[C@H]3C[C@@H]12 [Lymecycline] (20 µM) | 0.746 | 1.23 | 0.995 | 0.941 | 1.05 (inactive) | 0.933 (inactive) | 0.996 (inactive) | 1.2 (inactive) | 1.03 (inactive) | 1.11 (inactive) | 0.999 (inactive) | 1.02 (inactive) |
| CC(=O)Oc1cc2c(s1)CCN(C(C(=O)C1CC1)c1ccccc1F)C2 (centres undefined) [Prasugrel] (20 µM) | 1.1 | 1.02 | 1 | 0.989 | 1 (inactive) | 0.957 (inactive) | 0.985 (inactive) | 0.983 (inactive) | 1.01 (inactive) | 1.03 (inactive) | 0.994 (inactive) | 0.965 (inactive) |
| OC[C@H]1O[C@@](CO)(OC[C@@]2(OC[C@@]3(O[C@H]4O[C@H](CO)[C@@H](O)[C@H](O)[C@H]4O)O[C@H](CO)[C@@H](O)[C@@H]3O)O[C@H](CO)[C@@H](O)[C@@H]2O)[C@@H](O)[C@@H]1O [Nystose] (50 µM) | 1.05 | 1.09 | 1.02 | 1.05 | 1.05 (inactive) | 1.01 (inactive) | 1 (inactive) | 0.999 (inactive) | 1.01 (inactive) | 0.958 (inactive) | 0.995 (inactive) | 0.994 (inactive) |
| CN(C)CCN(Cc1ccccc1)c1ccccn1 [Tripelennamine hydrochloride] (20 µM) | 1.03 | 0.99 | 1.02 | 0.946 | 0.957 (inactive) | 1.01 (inactive) | 1.02 (inactive) | 0.85 (inactive) | 1.01 (inactive) | 1.38 (active) | 1 (inactive) | 1.03 (inactive) |
| Clc1cccc(Cl)c1NC1=NCCN1 [Clonidine hydrochloride] (20 µM) | 0.856 | 0.984 | 0.989 | 0.99 | 1.04 (inactive) | 0.953 (inactive) | 1.09 (inactive) | 0.995 (inactive) | 1.01 (inactive) | 0.996 (inactive) | 0.992 (inactive) | 1.08 (inactive) |
| N[C@@H]1CCCCN(c2c(F)cc3c(=O)c(C(=O)O)cn(C4CC4)c3c2Cl)C1 [Besifloxacin hydrochloride] (20 µM) | 0.0111 | 0.0312 | 0.191 | 0.266 | 0.189 (active) | 0.0464 (active) | 0.149 (active) | 0.814 (inactive) | 1.08 (inactive) | 0.267 (active) | 0.988 (inactive) | 0.166 (active) |
| O=C(Cn1c(=O)sc2ccc(Cl)cc21)N1CCN(CCO)CC1 [Tiaramide Hydrochloride] (20 µM) | 0.912 | 1 | 1 | 0.982 | 1.01 (inactive) | 1.08 (inactive) | 1.07 (inactive) | 0.959 (inactive) | 0.993 (inactive) | 0.963 (inactive) | 0.991 (inactive) | 1.13 (inactive) |
| CCCCCOC(=O)Nc1nc(=O)n([C@@H]2O[C@H](C)[C@@H](O)[C@H]2O)cc1F [Capecitabine] (20 µM) | 1.12 | 0.991 | 1.07 | 0.98 | 0.921 (inactive) | 0.982 (inactive) | 1.03 (inactive) | 0.993 (inactive) | 0.99 (inactive) | 1.01 (inactive) | 1 (inactive) | 1.06 (inactive) |
| CNCCc1ccccn1 [Betahistine mesylate] (20 µM) | 1.26 | 1 | 1.02 | 1.25 | 0.991 (inactive) | 0.994 (inactive) | 1.02 (inactive) | 1.03 (inactive) | 0.995 (inactive) | 0.967 (inactive) | 0.993 (inactive) | 1.01 (inactive) |
| COc1cc(NC(C)CCCN)c2ncccc2c1 (centres undefined) [Primaquine diphosphate] (20 µM) | 1.08 | 1.02 | 1.07 | 0.905 | 0.851 (inactive) | 1.03 (inactive) | 1.07 (inactive) | 1.03 (inactive) | 0.943 (inactive) | 1 (inactive) | 1.02 (inactive) | 1.09 (inactive) |
| Cc1ccsc1C(=CCCN1CCC[C@@H](C(=O)O)C1)c1sccc1C [Tiagabine hydrochloride] (20 µM) | 1.03 | 0.984 | 1.05 | 1.01 | 0.968 (inactive) | 0.999 (inactive) | 0.971 (inactive) | 1.03 (inactive) | 1.02 (inactive) | 1.01 (inactive) | 1.01 (inactive) | 0.927 (inactive) |
| CCC(=O)c1c(O)cc(O)cc1O [Flopropione] (20 µM) | 0.955 | 1.01 | 0.997 | 0.986 | 1.01 (inactive) | 1 (inactive) | 0.927 (inactive) | 1 (inactive) | 1.01 (inactive) | 1 (inactive) | 1 (inactive) | 0.896 (inactive) |
| CS(=O)(=O)c1ccc([C@@H](O)[C@@H](CO)NC(=O)C(Cl)Cl)cc1 [Thiamphenicol] (20 µM) | 0.937 | 0.551 | 0.468 | 0.18 | 0.0658 (active) | 0.738 (active) | 0.141 (active) | 0.321 (active) | 0.426 (active) | 1.17 (inactive) | 0.957 (inactive) | 0.145 (active) |
| NC[C@H]1O[C@H](O[C@H]2[C@H](O[C@@H]3O[C@H](CO)[C@@H](O)[C@H]3O)[C@@H](O)[C@H](N)C[C@@H]2N)[C@H](N)[C@@H](O)[C@@H]1O [Ribostamycin sulfate salt] (20 µM) | 1.07 | 1.04 | 0.972 | 1.2 | 0.975 (inactive) | 1.02 (inactive) | 0.996 (inactive) | 1.14 (inactive) | 0.994 (inactive) | 0.963 (inactive) | 0.994 (inactive) | 1.03 (inactive) |
| Cc1cc2nc3c(=O)[nH]c(=O)nc-3n(C[C@H](O)[C@H](O)[C@H](O)CO)c2cc1C [Riboflavine] (20 µM) | 1.09 | 0.982 | 0.997 | 0.982 | 0.984 (inactive) | 1 (inactive) | 1.08 (inactive) | 0.989 (inactive) | 0.964 (inactive) | 1.01 (inactive) | 0.994 (inactive) | 1.15 (inactive) |
| CC(C)NC[C@@H](O)COc1cccc2ccccc12 [(R) Propranolol hydrochloride] (20 µM) | 1.08 | 0.856 | 0.86 | 0.617 | 1.01 (inactive) | 1.04 (inactive) | 0.95 (inactive) | 0.979 (inactive) | 0.993 (inactive) | 1.01 (inactive) | 0.987 (inactive) | 0.945 (inactive) |
| CC(CCc1ccc(O)cc1)NCCc1ccc(O)c(O)c1 (centres undefined) [Dobutamine hydrochloride] (20 µM) | 1.01 | 0.997 | 0.99 | 0.938 | 1.12 (inactive) | 1 (inactive) | 1.02 (inactive) | 0.998 (inactive) | 1.01 (inactive) | 0.971 (inactive) | 0.973 (inactive) | 1.04 (inactive) |
| CC1(C)S[C@@H]2[C@H](NC(=O)[C@H](N)c3ccccc3)C(=O)N2[C@H]1C(=O)O [Ampicillin sodium salt] (20 µM) | 0.00123 | 0.943 | 0.726 | 0.0281 | 1.2 (inactive) | 0.0126 (active) | 0.0802 (active) | 0.981 (inactive) | 1.02 (inactive) | 1.23 (inactive) | 1.18 (inactive) | 0.0719 (active) |
| O=S(=O)(O)NC1CCCCC1 [Cyclamic acid] (50 µM) | 1.16 | 0.998 | 0.991 | 0.998 | 1.01 (inactive) | 1.03 (inactive) | 1.01 (inactive) | 1.03 (inactive) | 1.01 (inactive) | 0.989 (inactive) | 0.991 (inactive) | 1.02 (inactive) |
| Fc1ccc([C@@H]2CCNC[C@H]2COc2ccc3c(c2)OCO3)cc1 [Paroxetine hydrochloride] (20 µM) | 1.01 | 1.06 | 0.971 | 0.929 | 1.05 (inactive) | 0.925 (inactive) | 0.833 (inactive) | 0.692 (inactive) | 0.991 (inactive) | 1.69 (active) | 0.991 (inactive) | 0.885 (inactive) |
| Oc1c(Cl)cc(Cl)cc1Sc1cc(Cl)cc(Cl)c1O [Bithionol] (20 µM) | 0 | 0.881 | 1.01 | 0.0806 | 1.05 (inactive) | 0.0165 (active) | 0.101 (active) | 1.26 (active) | 1.02 (inactive) | 1.51 (active) | 1.01 (inactive) | 0.0838 (active) |
| Cc1ccc(C(=O)c2cc(O)c(O)c([N+](=O)[O-])c2)cc1 [Tolcapone] (20 µM) | 1.11 | 0.961 | 0.997 | 1.19 | 1.01 (inactive) | 0.908 (inactive) | 0.983 (inactive) | 1.33 (inactive) | 0.998 (inactive) | 0.981 (inactive) | 1 (inactive) | 0.971 (inactive) |
